Reference: PubChem BioAssay (NCI)
Compounds without any hit were thinned out: in the full panel of roughly 79,000, 15% have a hit. The source made the active and inactive calls. No stated cut-off is given here; in the data, active means growth inhibition above about 70%; inactive means the rest.

How the values were obtained:
[1] = NCI Yeast Anticancer Drug Screen. Data for the rad52 strain (AID 147);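 further: 0% = growth of vehicle-treated control cultures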; conditions: S. cerevisiae rad52 mutant growth inhibition, active compounds read high
Summary of the method: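 Vehicle-treated cultures served as the reference for growth inhibition of compound-exposed yeast bearing a DNA repair mutation.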

[2] = NCI Yeast Anticancer Drug Screen. Data for the wt1 strain (AID 149);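 further: 0% = growth of vehicle-treated wt1 cultures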; conditions: S. cerevisiae wt1 strain (SPY 50644) growth inhibition, active compounds read high
Summary of the method: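 wt1 yeast, compound-treated; % growth inhibition vs vehicle control.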

[3] = NCI Yeast Anticancer Drug Screen. Data for the rad50EPP+ strain (AID 151);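 further: 0% = growth of vehicle-treated control cultures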; conditions: S. cerevisiae rad50 mutant strain, active compounds read high
Summary of the method: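 In this screen, rad50EPP+ yeast were exposed to compounds. Growth inhibition was scored against vehicle-treated controls.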

[4] = NCI Yeast Anticancer Drug Screen. Data for the mgt1 strain (AID 153); conditions: S. cerevisiae mgt1 mutant growth inhibition, active compounds read high
Summary of the method: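 mgt1 strain exposed; growth vs vehicle control recorded as inhibition.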

[5] = NCI Yeast Anticancer Drug Screen. Data for the rad50 strain (AID 155);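 further: 0% = growth of vehicle-only cultures of the same strain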; conditions: S. cerevisiae rad50 strain growth inhibition, active compounds read high
Summary of the method: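 Genetically altered yeast (DNA repair pathway); compound treatment; growth inhibition vs vehicle ctrl.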

[6] = NCI Yeast Anticancer Drug Screen. Data for the mec2-1 strain (AID 157); conditions: S. cerevisiae mec2-1 strain, active compounds read high
Summary of the method: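 Vehicle-treated cultures served as reference for growth inhibition of compound-exposed mec2-1 yeast.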

[7] = NCI Yeast Anticancer Drug Screen. Data for the sgs1 mgt1 strain (AID 161);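 further: 0% = growth of cultures given vehicle only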; conditions: S. cerevisiae sgs1 mgt1 strain, active compounds read high
Summary of the method: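 Read-out: growth inhibition vs vehicle controls. Cells: mutant yeast strain deficient in DNA damage repair.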

[8] = NCI Yeast Anticancer Drug Screen. Data for the CLN2oe strain (AID 163);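 further: 0% = growth of vehicle-only control cultures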; conditions: S. cerevisiae CLN2oe strain, active compounds read high
Summary of the method: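 Inhibition relative to vehicle-treated yeast is reported. Cells: strain with genetic alteration in cell-cycle control, grown with compound.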

[9] = NCI Yeast Anticancer Drug Screen. Data for the cln2 rad14 strain (AID 165);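 further: 0% = growth equal to vehicle treated cultures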; conditions: S. cerevisiae cln2 rad14 strain, active compounds read high
Summary of the method: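 Each compound was tested on cln2 rad14 yeast. Inhibition of growth was calculated against vehicle-exposed controls.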

[10] = NCI Yeast Anticancer Drug Screen. Data for the bub3 strain (AID 167); conditions: S. cerevisiae bub3 mutant strain, active compounds read high
Summary of the method: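 Yeast carrying a defined mutation is treated with each compound, and growth is compared with that of vehicle-exposed cells to give inhibition.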

[11] = NCI Yeast Anticancer Drug Screen. Data for the wt2 strain (AID 169);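 further: 0% = growth of vehicle-treated yeast cultures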; conditions: S. cerevisiae wt2 strain growth inhibition, active compounds read high
Summary of the method: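 Inhibition of yeast growth was determined after compound treatment, normalised to controls receiving only vehicle.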

[12] = NCI Yeast Anticancer Drug Screen. Data for the mlh1 strain (AID 171);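 further: 0% = growth of vehicle-treated control cultures of the same strain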; conditions: S. cerevisiae mlh1 strain growth inhibition, active compounds read high
Summary of the method: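 Vehicle-normalised growth inhibition of a repair- or checkpoint-altered yeast strain following compound treatment.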

[13] = NCI Yeast Anticancer Drug Screen. Data for the sgs1 strain (AID 173);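 further: 0% = growth of vehicle-only control cultures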; conditions: S. cerevisiae sgs1 mutant, active compounds read high
Summary of the method: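 Screen format: yeast with repair or checkpoint alterations, compound exposure, growth read relative to vehicle.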

[14] = NCI Yeast Anticancer Drug Screen. Data for the mlh1 rad18 strain (AID 175); conditions: S. cerevisiae mlh1 rad18 strain growth inhibition, active compounds read high
Summary of the method: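 Vehicle-treated cultures served as the reference for growth inhibition in a yeast strain carrying DNA damage repair alterations exposed to each compound.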

[15] = NCI Yeast Anticancer Drug Screen. Data for the rad18 strain (AID 177); conditions: S. cerevisiae rad18 mutant growth inhibition, active compounds read high
Summary of the method: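 Test articles were incubated with altered yeast defective in DNA damage repair. Results are given as inhibition of growth versus vehicle.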

[16] = at 5.0 µM (retest, dose inferred, filed as 0.5)
[17] = at 50.0 µM (retest, dose inferred, filed as 5.0)

Measured: growth inhibition

OC(c1ccc(F)cc1)(c1ccc(F)cc1)C1CC1
active: [1]; at 100.0 µM 76% | [2]; at 100.0 µM 90% | [5]; [17] 99% | [5]; at 100.0 µM 94% | [6]; [17] 100% | [6]; at 100.0 µM 95% | [7]; [17] 77% | [8]; at 100.0 µM 93% | [9]; [17] 73% | [10]; [17] 81% | [10]; at 100.0 µM 96% | [11]; at 100.0 µM 87% | [12]; at 100.0 µM 92% | [13]; at 100.0 µM 86% | [14]; [17] 100% | [15]; at 100.0 µM 95%
inactive: [1]; at 1.2 µM -39% | [1]; at 3.7 µM -58% | [1]; at 11.0 µM -47% | [1]; at 33.0 µM 12% | [2]; at 1.2 µM -38% | [2]; at 3.7 µM -33% | [2]; at 11.0 µM -36% | [2]; at 33.0 µM -27% | [3]; at 1.2 µM -10% | [3]; at 3.7 µM -17% | [3]; at 11.0 µM -35% | [3]; at 33.0 µM -26% | [3]; at 100.0 µM 11% | [4]; at 1.2 µM -36% | [4]; at 3.7 µM -47% | [4]; at 11.0 µM -47% | [4]; at 33.0 µM -51% | [4]; at 100.0 µM 20% | [5]; at 1.2 µM -31% | [5]; at 3.7 µM -32% | [5]; [16] 59% | [5]; at 11.0 µM -26% | [5]; at 33.0 µM 32% | [5]; at 50.0 µM 62.9% | [6]; at 1.2 µM -87% | [6]; at 3.7 µM -42% | [6]; [16] 68% | [6]; at 11.0 µM -67% | [6]; at 33.0 µM -32% | [6]; at 50.0 µM 40.1% | [7]; [16] -4% | [7]; at 50.0 µM 51.4% | [8]; at 1.2 µM -16% | [8]; at 3.7 µM -3% | [8]; at 11.0 µM -9% | [8]; at 33.0 µM -8% | [9]; [16] 41% | [9]; at 50.0 µM 28.9% | [10]; at 1.2 µM -32% | [10]; at 3.7 µM -27% | [10]; [16] 20% | [10]; at 11.0 µM -13% | [10]; at 33.0 µM -16% | [10]; at 50.0 µM 64.8% | [11]; at 1.2 µM -25% | [11]; at 3.7 µM -25% | [11]; at 11.0 µM -5% | [11]; at 33.0 µM -28% | [12]; at 1.2 µM -39% | [12]; at 3.7 µM -64% | [12]; at 11.0 µM -66% | [12]; at 33.0 µM -42% | [13]; at 1.2 µM -62% | [13]; at 3.7 µM -43% | [13]; at 11.0 µM -52% | [13]; at 33.0 µM -42% | [14]; [16] 67% | [14]; at 50.0 µM 64% | [15]; at 1.2 µM -8% | [15]; at 3.7 µM -11% | [15]; at 11.0 µM -21% | [15]; at 33.0 µM 46%
